Hits are enriched below; roughly 22% of the tested compounds scored in any of these assays.
CYP2C9 act – increases human cytochrome P450 2C9 activity; P11712; recombinant CYP2C9, luciferin-H conversion, luminescence; hits give high values; factor 1 = untreated enzyme, 0 = blocked; activation factor at 5 µM; 96,000 compounds, 1.4% hits;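 active = activation factor of 2 or more for CYP2C9 at a 5 µM dose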
CYP2C19 inh – human CYP2C19 inhibition. P33261. CYP2C19 Supersomes, luciferin-H EGE luminescence, 30 min. inhibition, % at 5 µM. 96,000 compounds, 21% hits;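 active = CYP2C19 inhibition above a set limit at 5 µM in the primary screen, cut at about 50% in these data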
Target sequence (P33261 whole entry, looked up): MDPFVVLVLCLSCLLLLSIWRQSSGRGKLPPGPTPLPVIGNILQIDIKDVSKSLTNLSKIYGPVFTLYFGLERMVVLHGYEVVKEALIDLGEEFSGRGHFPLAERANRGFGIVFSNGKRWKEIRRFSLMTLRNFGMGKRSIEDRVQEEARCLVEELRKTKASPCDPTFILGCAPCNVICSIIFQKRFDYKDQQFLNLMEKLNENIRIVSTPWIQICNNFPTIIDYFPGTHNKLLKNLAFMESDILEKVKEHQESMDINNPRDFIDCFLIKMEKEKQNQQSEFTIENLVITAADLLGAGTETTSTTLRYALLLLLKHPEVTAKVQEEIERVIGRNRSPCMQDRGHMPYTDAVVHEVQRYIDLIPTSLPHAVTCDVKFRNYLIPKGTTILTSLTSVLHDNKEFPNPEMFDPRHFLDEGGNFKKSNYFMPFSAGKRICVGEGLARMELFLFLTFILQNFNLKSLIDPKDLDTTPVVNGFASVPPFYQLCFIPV
CYP2C9 inh – blocks human cytochrome P450 2C9; inhibition, % at 5 µM; CYP2C9 Supersomes, luciferin-H conversion, luminescence; 96,000 compounds, 20% hits; P11712;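 active = blocking of liver enzyme CYP2C9 beyond about 50% at 5 µM, limit read from the data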
Measles CPE – protection of cells from measles virus; protection (pct of control), % at 4 µM; Measles virus-infected cells, CPE protection, absorbance; 140,000 compounds, 1.5% hits; in the data active = protection mostly above about 24%, no sharp cut-off; inactive = mostly below about 26%
CYP2C19 act – cytochrome P450 2C19 (human) activation. P33261. recombinant CYP2C19, luciferin-H EGE luminescence; hits give high values; 0 = fully inhibited enzyme, 1 = untreated enzyme. activation factor at 5 µM. 96,000 tested, under 10 active. AID 1025;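 active = activation factor of at least 2 at 5 µM in the primary screen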
Each line names hits and unclear results; the compound was inactive in the other large screens.

CC(/C=N/NC(=O)c1cc(C(C)(C)C)[nH]n1)=C\c1ccccc1	CYP2C9 inh 60
COc1ccc(-c2oc3ccccc3c(=O)c2OC(=O)c2ccc(C)cc2)cc1	CYP2C19 inh 84, CYP2C9 inh 89
COC(=O)c1ccc(CNC(=O)CSc2nnc(COc3ccccc3)n2C)o1	none
O=S(=O)(c1ccc2ccccc2c1)N(CC(O)CN1CCOCC1)c1ccccc1 (configuration not stated)	none
COc1ccccc1N1C(=O)c2ccccc2NC1c1ccncc1 (configuration not stated)	CYP2C9 inh 55.8
CCc1nnc(NC(=O)CSc2nc(-c3ccccc3)cc(-c3ccc(OC)cc3)c2C#N)s1	none (no result: CYP2C9 act, CYP2C19 inh, CYP2C9 inh, CYP2C19 act)
CCC(=O)N1CCc2cc(Br)cc(S(=O)(=O)NCC3CCCN3CC)c21 (configuration not stated)	none
COc1ccc(-c2nc(CS(=O)CC(=O)NCc3cccnc3)c(C)o2)cc1 (configuration not stated)	CYP2C9 inh 62
C=CCOc1ccc2nnc(C)n2n1	none (no result: CYP2C9 act, CYP2C19 inh, CYP2C9 inh, CYP2C19 act)
COc1ccccc1NC(=O)CCN1CCN(CCC(=O)Nc2ccccc2OC)CC1	none (no result: Measles CPE)
COc1cccc(-c2noc(C(C)n3nc(C)c([N+](=O)[O-])c3C)n2)c1 (configuration not stated)	CYP2C9 inh 55
Cn1c(CO)cnc1SCc1ccc(Cl)cc1	CYP2C19 inh 84
Cc1cccc(C)c1NC(=O)Cn1nc(-c2ccccc2)nc1-c1ccccc1	CYP2C9 inh 66
O=C(c1ccccc1-n1cccc1)N1N=C(C(F)F)CC1(O)C(F)F (configuration not stated)	none (no result: CYP2C9 act, CYP2C19 inh, CYP2C9 inh, CYP2C19 act)
CCCSc1nnc(-c2cccc(S(=O)(=O)N(C)C)c2)n1-c1cc(OC)ccc1OC	CYP2C19 inh 77, CYP2C9 inh 86
CN1CCN(S(=O)(=O)c2ccc(N)cc2)CC1	none (no result: CYP2C9 act, CYP2C19 inh, CYP2C9 inh, CYP2C19 act)
CCOC(=O)c1c(-c2ccco2)csc1NC(=O)CSc1nnc(N)s1	CYP2C9 inh 56.6
O=C(Nc1nccs1)c1ccc(CSc2nnnn2-c2ccccc2)cc1	CYP2C19 inh 92, CYP2C9 inh 92
O=C1/C(=C\c2ccccn2)SC(=S)N1Nc1ncc(C(F)(F)F)cc1Cl	CYP2C19 inh 65
COc1ccc(CNC(=O)CCCCCn2c(SCC#N)nc3cc4c(cc3c2=O)OCO4)cc1	CYP2C9 inh 94
O=C(CSc1nccn1-c1ccccc1)c1ccc(Br)cc1	CYP2C19 inh 61
Cc1ccc(S(=O)(=O)N(Cc2ccccc2)Cc2ccco2)cc1	CYP2C19 inh 83, CYP2C9 inh 90
c1ccc2c(c1)OCC(c1csc3ncnc(N4CCCC4)c13)O2 (configuration not stated)	CYP2C19 inh 99, CYP2C9 inh 94
COC(=O)CSc1nnc(-c2ccccc2OC)o1	none
COc1ccc(-c2nn(C)c(=O)c3ccccc23)cc1CNS(C)(=O)=O	none
O=C(Nc1cc(C(F)(F)F)ccc1N1CCOCC1)c1ccccc1	CYP2C19 inh 64
O=C(Nc1ccc([N+](=O)[O-])cc1)c1nc[nH]c1C(=O)NC1CCCCC1	none (no result: CYP2C9 act, CYP2C19 inh, CYP2C9 inh, CYP2C19 act)
COCCNc1ncnc2c1cnn2Cc1ccc(Cl)cc1	CYP2C19 inh 82
CCN(CC)/C(=N/S(=O)(=O)c1ccc(C)cc1)c1ccccc1	CYP2C19 inh 57.0
CC(C)(C)c1ccc(C(=O)NNC(=O)c2ccc(Cl)cc2)cc1	none (no result: CYP2C9 act, CYP2C19 inh, CYP2C9 inh, CYP2C19 act)
O=C(Cn1nnc(-c2cccc(C(F)(F)F)c2)n1)NC(=O)NCc1ccco1	none
CCN(CC)c1ccc(C(=O)OCC(=O)Nc2ccccc2-c2ccccc2)cc1	none (no result: CYP2C9 act, CYP2C19 inh, CYP2C9 inh, CYP2C19 act)
CCCNC(=O)CN(c1ccc(F)cc1)S(=O)(=O)c1ccc2c(c1)OCCO2	CYP2C19 inh 81.2, CYP2C9 inh 85.0
CCNC(=S)NNC(=O)c1cc(-c2cc(C)ccc2C)nc2ccccc12	CYP2C9 inh 66
C=CCOC(=O)C(C#N)c1nc2ccccc2nc1N1CCC(C(=O)OCC)CC1 (configuration not stated)	CYP2C9 inh 56
Cc1oc2c(C)c3oc(=O)c4c(c3cc2c1C)CCC4	CYP2C19 inh 80.5
O=C(CN(c1ccc(F)cc1)S(=O)(=O)c1ccc2c(c1)OCCO2)NCC1CCCO1 (configuration not stated)	none
CCn1c(C)nc2cc(-c3nc4n(n3)Cc3ccccc3-4)ccc21	CYP2C19 inh 84
Cc1cc(C(=O)CSc2nn3c(=O)c(C(C)(C)C)nnc3s2)c(C)n1-c1ccc(F)cc1	CYP2C9 inh 57.7
COc1ccc(OCC(=O)Nc2cccc(C(C)=O)c2)cc1	CYP2C19 inh 67, CYP2C9 inh 51
COc1ccc(-c2nnc(CSc3nc4ccccc4c(=O)n3C)o2)cc1OC	CYP2C19 inh 80, CYP2C9 inh 86
CCOc1ccccc1NC(=S)N(Cc1cc2ccc(C)cc2[nH]c1=O)CC1CCCN1CC (configuration not stated)	none (no result: CYP2C9 act, CYP2C19 inh, CYP2C9 inh, CYP2C19 act)
O=C(/C=C/c1ccccc1)Nc1ccc(N2CCCCC2)cc1	none (no result: CYP2C9 act, CYP2C19 inh, CYP2C9 inh, CYP2C19 act)
Cn1c(=O)c(-c2cc(Br)ccc2N)nc2ccccc21	CYP2C19 inh 93, CYP2C9 inh 52
COc1cccc(NC(=O)c2cc(CN3C(=O)c4ccccc4C3=O)ccc2OC)c1	none (no result: CYP2C9 act, CYP2C19 inh, CYP2C9 inh, CYP2C19 act)
CC(=O)c1ccc(NS(=O)(=O)c2ccc(C)cc2)cc1	CYP2C19 inh 80, CYP2C9 inh 80
O=C(OC1CCOC1=O)c1cccc(S(=O)(=O)Nc2cccc(Cl)c2)c1 (configuration not stated)	none (no result: CYP2C9 act, CYP2C19 inh, CYP2C9 inh, CYP2C19 act)
CC(C)(C)c1cc(NC(=O)CCSc2nnc3ccccn23)cc(C(C)(C)C)c1	none (no result: CYP2C9 act, CYP2C19 inh, CYP2C9 inh, CYP2C19 act)
Cc1cc(C(C)(C)C)cc(C)c1COC(=O)C1CCC(=O)N1 (configuration not stated)	CYP2C19 inh 62.6
Cc1cccc(NC(=O)NNC(=O)c2cc(-c3ccccc3Cl)nc3ccccc23)c1	CYP2C9 inh 62
O=C(NCCc1ccc(Cl)cc1)C1CCC(CNc2c(N3CCCCC3)c(=O)c2=O)CC1 (configuration not stated)	none (no result: CYP2C9 act, CYP2C19 inh, CYP2C9 inh, CYP2C19 act)
COc1ccc(Cl)cc1S(=O)(=O)N1CCN(c2ccc(F)cc2)CC1	CYP2C9 act 3.2, CYP2C19 inh 98
CN(/C(=N/S(=O)(=O)c1ccccc1)c1ccccc1)S(=O)(=O)c1ccccc1	none (no result: CYP2C9 act, CYP2C19 inh, CYP2C9 inh, CYP2C19 act)
CC/C(=N\O)c1ccc(O)c(OC)c1	none
CC(C)n1c(O)c(N=NC(=O)c2ccccc2NS(=O)(=O)c2cccs2)c2ccccc21	none (no result: CYP2C9 act, CYP2C19 inh, CYP2C9 inh, CYP2C19 act)
O=C(NCC1c2ccccc2CCN1C(=O)CN1CCOCC1)C1CCCCC1 (configuration not stated)	none
COc1ccc2c(CC(=O)OCC(=O)c3ccc(F)cc3)coc2c1	none
CCn1c(=O)cc(SCC(=O)N2CCOCC2)c2ccccc21	CYP2C9 act 2.1
Cc1ccccc1CSCC(=O)NCc1ccco1	none (no result: CYP2C9 act, CYP2C19 inh, CYP2C9 inh, CYP2C19 act)
COc1ccccc1C(=O)Nn1c(C2CCC2)nc2ccccc2c1=O	CYP2C19 inh 54, CYP2C9 inh 95
O=C(Nc1c(-c2ccccc2)nc2sccn12)c1ccccc1	CYP2C19 inh 79.3, CYP2C9 inh 74.2
COCCn1c(SC(C)C(=O)Nc2ncc(Cl)cc2Cl)nc2ccccc21 (configuration not stated)	CYP2C19 inh 68, Measles CPE 53
Cc1oc(-c2ccccc2F)nc1CS(=O)(=O)CC(=O)NCc1ccco1	none
Cc1ccccc1-c1nc(CN2CCC(C(=O)N3CCN(c4ccccn4)CC3)CC2)c(C)o1	CYP2C9 inh 55
COc1ccc(NS(=O)(=O)c2cc(NC(=O)c3cccc(OCc4c(C)noc4C)c3)ccc2OC)cc1	none (no result: CYP2C9 act, CYP2C19 inh, CYP2C9 inh, CYP2C19 act)
Cc1cc(OCC(=O)Nn2cnnc2)ccc1Br	CYP2C19 inh 99.9, CYP2C9 inh 100.3
CCC/C(O)=C1\C(=O)CC(c2ccccc2)CC1=NCCc1c(C)[nH]c2ccc(C)cc12 (configuration not stated)	none (no result: CYP2C9 act, CYP2C19 inh, CYP2C9 inh, CYP2C19 act)

Screens (PubChem BioAssay)
